Among all 16,000 compounds or so, about 250 (1.6%) were called active.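 Rule for the calls: active = inhibition above the average over every tested compound plus 3 SD (cut at about 40% in these data); inactive = the rest.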 For the sample, actives were picked, then their nearest neighbours and some compounds at random.

In the assay the test system is Hepatitis C virus NS3 helicase. As to the kind of experiment: HCV NS3 helicase inhibitors, primary screen, biochemical, fluorescence polarization, ChemBridge library (AID 687043). The conditions noted are these: NS3h Cy5-dT15 DNA binding, at 100 µM, stronger effect = higher value.
For the compound `Cc1cc(I)ccc1NC(=O)COc1ccc(Br)cc1`, the inhibition was 8% (inactive).

In the case of `O=C1CS/C(=N/N=C\c2ccc([N+](=O)[O-])cc2)N1c1ccc(O)cc1`, the inhibition was 9.1% (inactive).

For `O=S(=O)(Nc1ccc(O)c(-c2c(O)ccc3ccccc23)c1)c1cc(Cl)ccc1Cl`, the inhibition was 4.2% (inactive).

Consider `O=C(NCCCc1ccccc1)C1(c2ccccc2)CCCC1`, for which the inhibition is 27% (inactive).

As for `O=C(c1ccncc1)N1N=C(c2ccc(Cl)cc2)CC1(O)C(F)(F)F` (centres undefined), the inhibition is 13.4% (inactive).

As to `CC1=C(C(=O)OCC2CCCO2)C(c2cccc(C(F)(F)F)c2)C2=C(CCCC2=O)N1` (centres undefined), the inhibition was -1.6% (inactive).

Consider `O=c1c(Cl)c(Cl)cnn1Cc1c(Cl)ccc(Cl)c1Cl`, for which the inhibition is 5% (inactive).

On to `COc1ccc(OC)c(C=NN2CCN(Cc3ccc(C)cc3C)CC2)c1`, for which the inhibition was 11.9% (inactive).

`Cc1ccc([N+](=O)[O-])cc1NC(=O)C1CC1(c1ccccc1)c1ccccc1` (centres undefined): the inhibition is 1.8% (inactive).

As for `CC(C)(C)c1ccc(C2C(C(=O)c3ccco3)=C(O)C(=O)N2c2ncc(S(=O)(=O)c3ccc([N+](=O)[O-])cc3)s2)cc1` (centres undefined), the inhibition is 9.7% (inactive).

For `CC(C)c1ccc(/C=C(\C(=O)c2ccccc2Cl)c2nc3ccccc3o2)cc1`, the inhibition was 10.6% (inactive).

`Cc1ccc(/C=C/C(=O)Nc2cccc([N+](=O)[O-])c2)o1`: the inhibition was 6.1% (inactive).

For `Cc1ccc(C(=O)C[n+]2cc(-c3ccccc3)n3c2CCCCC3)cc1`, the inhibition is 54.5% (active).

With `COc1ccc(C(=O)CSc2nc(C)cc(C)n2)cc1[N+](=O)[O-]`, the inhibition is 18% (inactive).

For `CCc1ccc2oc(-c3ccc(NC(=O)c4ccccc4[N+](=O)[O-])cc3)nc2c1`, the inhibition is 17.7% (inactive).

With `O=C1c2ccc(C(c3ccc4c(c3)C(=O)N(c3ccccc3)C4=O)(C(F)(F)F)C(F)(F)F)cc2C(=O)N1c1ccccc1`, the inhibition is 8.7% (inactive).

On to `COc1ccc(C2=N/C(=C/c3ccccc3OC)C(=O)N2c2ccccc2)cc1`, for which the inhibition is 8.2% (inactive).

In the case of `Cc1ccc(/C=N\NC(=O)c2cccnc2)o1`, the inhibition is 1.6% (inactive).

On to `CCOC(=O)c1c(C)nc2n(/N=C\c3ccc([N+](=O)[O-])cc3)c3ccccc3n12`, for which the inhibition was 6.3% (inactive).

In the case of `O=C(Nc1ccc(Oc2ccccc2)cc1)c1ccco1`, the inhibition was 12% (inactive).

Consider `COc1ccc(C2CC(=O)C3=C(C2)Nc2ccccc2NC3c2ccc(SC)cc2)cc1` (centres undefined), for which the inhibition is 11% (inactive).

Turning to `O=C(Nc1ccc(Cl)c(Cl)c1)Nc1nnc(-c2ccc(F)cc2)s1`, the inhibition is 21.5% (inactive).

On to `COc1ccc2oc(=O)c(C(N)=O)cc2c1`, for which the inhibition is 2.8% (inactive).

Consider `Cc1ccc(COc2ccc3oc(C)c(C(=O)O)c3c2)cc1`, for which the inhibition was 5.2% (inactive).

In the case of `CCOc1ccc(/C=C2/Sc3ccccc3C2=O)cc1OCC`, the inhibition is 6.1% (inactive).

Regarding `CCOc1ccccc1NC(=O)CN(c1ccc(OC)cc1)S(=O)(=O)c1ccc(C)cc1`, the inhibition is 13.8% (inactive).

Turning to `Cc1ccc2[nH]c(C)c(CN3CCOCC3)c(=O)c2c1`, the inhibition was -1.6% (inactive).

As for `CC(C)(C)N1C(=O)NC(=O)C(=Cc2cccs2)C1=O`, the inhibition was 75.4% (active).

For `CCN(CC)c1ccc(NC(=O)/C(=C\c2ccccc2)NC(C)=O)cc1`, the inhibition was 56.6% (active).

Regarding `COc1cccc(C2C(C(=O)Nc3ccccc3)=C(C)N=c3s/c(=C\c4ccncc4)c(=O)n32)c1` (centres undefined), the inhibition is 2.2% (inactive).

For the compound `CC(=O)Nc1ccc(NC(=S)NC(=O)/C=C/c2ccccc2)cc1`, the inhibition is -21.9% (inactive).

As to `O=[N+]([O-])c1ccc2c(c1)S(=O)(=O)N=C2Nc1cccnc1`, the inhibition was -7.4% (inactive).

For `Cc1cc(=O)oc2ccc(OCC(=O)O)cc12`, the inhibition was -3.9% (inactive).

`Cc1ccc(C(=O)N/C(=C/c2cccc3ccccc23)C(=O)N2CCCC2)cc1`: the inhibition was -0.3% (inactive).

Consider `O=C(O)CC1S/C(=N\N=C2/C(=O)Nc3ccccc32)N(c2ccc(O)cc2)C1=O` (centres undefined), for which the inhibition was 1.8% (inactive).

As for `CC(C)(C)C(=O)Nc1ccc(C(=O)Nc2ccc(O)cc2C(=O)O)cc1`, the inhibition is -2.6% (inactive).

Turning to `Cc1oc2cc(Br)c(O)cc2c1C(=O)OC(C)C`, the inhibition was 9.4% (inactive).

`CCOc1ccc(C2(Cc3ccccc3)C(=O)c3ccccc3C2=O)cc1`: the inhibition is 5.5% (inactive).

Turning to `CCOc1cc(/C=C2\C=C(c3ccc(C)cc3)OC2=O)ccc1OC(C)=O`, the inhibition was -4.9% (inactive).

Consider `CC(C)C(=O)Nc1ccc2c3c(cccc13)CC2`, for which the inhibition is 0.3% (inactive).

Take `Cc1cccc(OCCOc2ccc(Cl)cc2/C=C2/SC(=S)N(C)C2=O)c1`: the inhibition is 23.2% (inactive).

As for `O=c1c2c(nc3cc(-c4cccc(F)c4)[nH]n13)CCS2`, the inhibition was 57.3% (active).

In the case of `COc1ccc(Br)cc1/C=C1/SC(=S)N(c2cccc(C(F)(F)F)c2)C1=O`, the inhibition is 11.5% (inactive).

With `Cc1ccc(CCC(=O)Nc2ncc(Cc3ccc(F)cc3)s2)o1`, the inhibition was -10.4% (inactive).

In the case of `CCc1c(C)nc2cc(-c3cccs3)[nH]n2c1=O`, the inhibition was -7.2% (inactive).

On to `O=C(NC(Cc1ccc(O)cc1)C(=O)O)/C(=C/c1ccccc1)NC(=O)c1ccccc1` (centres undefined), for which the inhibition is -11.5% (inactive).

With `COc1ccc(-c2nc3cc(NC(=O)C(C)C)ccc3o2)cc1OC`, the inhibition is -6.3% (inactive).

Regarding `CS(=O)(=O)N1CCN(C(=O)Cc2ccccc2)CC1`, the inhibition is 7.7% (inactive).

Regarding `Cc1ccc2c(C)[n+](C)ccn12`, the inhibition is 15.6% (inactive).

In the case of `CC(C)(C)C(=O)COc1ccc2c(-c3ccccc3)cc(=O)oc2c1`, the inhibition was 14.2% (inactive).

Consider `CCN(CC)c1ccc(/C=C2\C(=O)NC(=O)N(c3ccc(OC)cc3)C2=O)c(OC)c1`, for which the inhibition was -5.2% (inactive).

Consider `COc1ccc(S(=O)(=O)NCCC(C)C)cc1`, for which the inhibition is 4.2% (inactive).

Turning to `Cc1cc(C)cc(N2C(=O)NC(=O)/C(=C\c3ccc(F)cc3)C2=O)c1`, the inhibition is 21.8% (inactive).

In the case of `CC(Oc1cccc(Cl)c1)C(=O)Nc1ccccc1C(=O)N1CCN(Cc2ccccc2)CC1` (centres undefined), the inhibition is 0.3% (inactive).

As for `CCOC(=O)c1c(CN(CCO)CCO)n(C)c2c1cc(OC(C)=O)c1c2c(-c2ccccc2)nn1-c1ccccc1`, the inhibition was -6.5% (inactive).

With `Cc1ccc(N2C(=O)CC(NCCc3ccccc3F)C2=O)cc1` (centres undefined), the inhibition is 8.2% (inactive).

In the case of `COc1ccc(N2C(=O)C3C4C=CC(C4=C(C)C)C3C2=O)c([N+](=O)[O-])c1` (centres undefined), the inhibition was 15.2% (inactive).

As for `O=c1cccc(-c2ccc(Br)cc2)o1`, the inhibition was 0.7% (inactive).

`N#Cc1c(SCC(=O)c2ccc(Cl)cc2)nc2c(c1-c1ccco1)CCCC2`: the inhibition was -2.3% (inactive).
